Rows were chosen to be rich in hits. Some 19% of all compounds tested hit in one or more screens of this group.
DT40 TDP1 CPT = qHTS for Inhibitors of human tyrosyl-DNA phosphodiesterase 1 (TDP1): qHTS in cells in presence of CPT; chicken DT40 Tdp1-/-;hTDP1 cells + 20 nM CPT, ATP luminescence, 48 h; AID 686979, 2013; 420,000 compounds, 12% hits; Potency, µM (top dose mostly 46.2 µM), for the others: at the top dose activity change, negative = growth inhibition, hits mostly inhibitors; note: potency is the fitted concentration of half-maximal effect; nearly all actives have a fitted effect of over 55% in size
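Chicken DT40 Tdp1-/- cells stably complemented with human TDP1 were seeded at 400 cells/well in medium containing 20 nM camptothecin, exposed to pin-transferred compounds, and grown at 37 °C for at least 48 hr. Viability was read as ATP luminescence.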
IL-1B inflam inh = qHTS for Inhibitors of Inflammasome Signaling: IL-1-beta AlphaLISA Primary Screen; THP-1 LPS/ATP IL-1B secretion, AlphaLISA, 16 h; hits give low values; activity change, % at 57.5 µM; 360,000 compounds, 4.7% hits; AID 743279, 2014; in the data active = activity change below about -50%; inconclusive = mostly about -30% to -49%
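Secreted IL-1B measured by AlphaLISA bead assay after 16 h compound exposure of THP-1 cells; compounds (final up to 57.5 uM) added 1 h before LPS (250 ng/mL) and ATP (1.25 mM) stimulation; lower signal means less secretion.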
HT1080-NT tox = qHTS for induction of synthetic lethality in tumor cells producing 2HG: qHTS for the HT-1080-NT fibrosarcoma cell line. 360,000 compounds, 1.6% hits. Potency, µM (series often up to 46.1 µM), for inactives: at the top dose activity, negative = less viability, most hits filed as cytotoxic. HT-1080-NT fibrosarcoma viability, CellTiter-Glo ATP luminescence, 48 h;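 note: NT is the 2HG producing partner of a matched IDH1 knockdown line; potency is the fitted concentration of half-maximal effect; 0% = DMSO-treated cells and -100% = media-only wells without cells; nearly all actives have a fitted effect of over 55% in size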
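Luminescent CellTiter-Glo readout after 48 hours of compound exposure at 37 degrees C defined viability of HT-1080-NT cells. Activity was normalized to DMSO wells and cell-free media wells; concentration-response curves were fitted and assigned curve classes.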
TDP1 cell noCPT = qHTS for Inhibitors of human tyrosyl-DNA phosphodiesterase 1 (TDP1): qHTS in cells in absence of CPT; 420,000 compounds, 15% hits; DT40 Tdp1-/- hTDP1 cells, no CPT, ATP luminescence, 48 h; AID 686978, 2013; Potency, µM (highest dose often 46.2 µM), for the others: at the highest dose activity change, negative = growth inhibition, hits mostly inhibitors; note: potency is the fitted concentration of half-maximal effect; nearly all actives have a fitted effect of over 55% in size
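No-CPT arm: Tdp1-/-;hTDP1 DT40 cells (400/well) plus compounds, incubated ≥48 hr at 37 °C. Readout CellTiter-Glo luminescence.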
HT1080 IDH1KD tx = qHTS for induction of synthetic lethality in tumor cells producing 2HG: qHTS for the HT-1080-IDH1KD cell line; Potency, µM (titrated, usually from 46.1 µM), for the others: at the highest dose activity, negative = toxicity, usual class: cytotoxic; 360,000 compounds, 2% hits; HT-1080 IDH1 knockdown viability, ATP luminescence, 48 h; AID 686971, 2013;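 note: potency is the fitted concentration of half-maximal effect; 0% = DMSO wells and -100% = cell-free medium wells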
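Viability of IDH1-knockdown HT-1080 fibrosarcoma cells was assessed by CellTiter-Glo after 48 h at 37 °C with titrated compound; concentration-effect curves were classified by fit quality and response size.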
* = called active by the depositor; ! = a repeat was not active; [ ] = dose if it differs, or a comment. Unless noted, calls come from the whole dose curve; as a rule, active = well fitted curve in the direction sought with a large enough effect; inconclusive = small, poorly fitted or top-dose-only effect, or another doubt; inactive = no such curve, though single readings can be large; an effect the other way counts as inactive or inconclusive. Unless noted, % is set by controls: 0 for no effect and ±100 for the full control effect.

`CN1CCC(OC(=O)COc2ccc(F)cc2)CC1` gave DT40 TDP1 CPT -5%, IL-1B inflam inh 16, HT1080-NT tox 18%, TDP1 cell noCPT -4% and HT1080 IDH1KD tx 6%.
COc1ccc(C(=O)Nc2ccc3nc(N4CCOCC4)sc3c2)cc1OC was read as DT40 TDP1 CPT -17%, IL-1B inflam inh 48, HT1080-NT tox -3%, TDP1 cell noCPT -2% and HT1080 IDH1KD tx 0%.
O=C(CS(=O)(=O)c1ccccc1)Nc1nc(-c2ccc(F)cc2)cs1 was read as DT40 TDP1 CPT inconclusive, IL-1B inflam inh -22, HT1080-NT tox 11%, TDP1 cell noCPT inconclusive and HT1080 IDH1KD tx 0%.
Screening CC(C)(C)c1ccc(C(=O)NCCCN2CCN(CCCNC(=O)c3ccc(C(C)(C)C)cc3)CC2)cc1 returned DT40 TDP1 CPT 9.2µM*, IL-1B inflam inh -81*, HT1080-NT tox 18µM*, TDP1 cell noCPT 9.2µM* and HT1080 IDH1KD tx inconclusive.
CCOc1cccc(C2c3c(oc4cc(C)c(C)cc4c3=O)C(=O)N2c2nc(C)c(C)s2)c1 (stereo not drawn) was read as DT40 TDP1 CPT -6% and TDP1 cell noCPT -28%.
`Cc1nn(-c2ccc(N3CCOCC3)nn2)c(C)c1CCC(=O)Nc1ccc(F)cc1` gave DT40 TDP1 CPT -4%, IL-1B inflam inh -10, HT1080-NT tox 7%, TDP1 cell noCPT 16µM* and HT1080 IDH1KD tx 3%.
For COc1ccc(Cc2noc(CN(C)Cc3ccc(-n4cccn4)cc3)n2)cc1OC the results were DT40 TDP1 CPT inconclusive, IL-1B inflam inh -15, HT1080-NT tox -22%, TDP1 cell noCPT 21µM* and HT1080 IDH1KD tx -3%.
Screening CN1C(=O)/C(=N\OC(=O)c2ccccc2Cl)c2ccccc21 returned DT40 TDP1 CPT 23µM*, IL-1B inflam inh -23, HT1080-NT tox 22%, TDP1 cell noCPT 23µM* and HT1080 IDH1KD tx 12%.
Screening CC(C)CC(NC(=O)C(NC(=O)C(Cc1ccc(OCc2ccccc2)cc1)NC(=O)OC(C)(C)C)C(C)C)C(N)=O (stereo not drawn) returned DT40 TDP1 CPT inconclusive, IL-1B inflam inh 22, HT1080-NT tox -7%, TDP1 cell noCPT 16µM* and HT1080 IDH1KD tx 0%.
For Cc1ccc(/C([O-])=C(/C(=S)NCc2ccccc2)[n+]2ccccc2)cc1[N+](=O)[O-] the results were DT40 TDP1 CPT -24%, IL-1B inflam inh -24, HT1080-NT tox -10%, TDP1 cell noCPT inconclusive and HT1080 IDH1KD tx -6%.
Screening COc1ccc(OC)c(-c2cc(Cl)c3c(c2)CC(CNC(=O)[C@@H]2CCCN2C(C)=O)O3)c1 (stereo partly drawn) returned DT40 TDP1 CPT 20%[9.04 µM] and TDP1 cell noCPT -15%.
`COc1cccc(NC(=O)C(=O)NCC(c2ccc3c(c2)OCO3)N2CCOCC2)c1` (stereo not drawn) gave DT40 TDP1 CPT inconclusive and TDP1 cell noCPT 16µM*.
`C=CCOc1ccc(/C=C/C(=O)N2CCCN(S(=O)(=O)c3c(C)noc3C)CC2)cc1` gave DT40 TDP1 CPT -11%, IL-1B inflam inh -21, HT1080-NT tox 3%, TDP1 cell noCPT inconclusive and HT1080 IDH1KD tx 5%.
For O=C(Nc1ccc(N2CCCC2)cc1)c1ccccc1F the results were DT40 TDP1 CPT 10µM*, IL-1B inflam inh 7, HT1080-NT tox -19%, TDP1 cell noCPT inconclusive and HT1080 IDH1KD tx -21%.
Screening Cc1cc(C)c(S(=O)(=O)N2CCCOC2CNC(=O)C(=O)NCCc2c[nH]c3ccccc23)c(C)c1 (stereo not drawn) returned DT40 TDP1 CPT inconclusive, IL-1B inflam inh -15, HT1080-NT tox -1%, TDP1 cell noCPT 15µM* and HT1080 IDH1KD tx -28%.
`O=S1(=O)CC(O)C(NCc2ccco2)C1` (stereo not drawn) gave DT40 TDP1 CPT 16%, IL-1B inflam inh -13, HT1080-NT tox -1%, TDP1 cell noCPT 3% and HT1080 IDH1KD tx 0%.
Screening CC(=O)Nc1ccc(C(=O)OCC(=O)N(c2ccccc2)C2CCCCC2)cc1 returned DT40 TDP1 CPT inconclusive, IL-1B inflam inh -27, HT1080-NT tox 5%, TDP1 cell noCPT 23µM* and HT1080 IDH1KD tx 4%.
For O=C(NC1CCCCC1)C(c1ccncc1)n1c(=O)c(-c2cc3ccccc3[nH]2)nc2ccccc21 (stereo not drawn) the results were DT40 TDP1 CPT 18µM*, IL-1B inflam inh inconclusive, HT1080-NT tox inconclusive, TDP1 cell noCPT inconclusive and HT1080 IDH1KD tx inconclusive.
Screening Cc1nn(-c2cccc(Cl)c2)nc1C(=O)Nc1cccc(C(=O)NC2CC2)c1 returned DT40 TDP1 CPT inconclusive, IL-1B inflam inh 0, HT1080-NT tox -1%, TDP1 cell noCPT 10µM* and HT1080 IDH1KD tx -7%.
Cc1nc2c(C)cccc2cc1C(=O)N/N=C/c1ccc(C(=O)O)cc1 was read as DT40 TDP1 CPT inconclusive, IL-1B inflam inh 22, HT1080-NT tox 7%, TDP1 cell noCPT inconclusive and HT1080 IDH1KD tx 0%.
CCOC1OC(=O)C(Cl)=C1Nc1ccc(C)cc1C (stereo not drawn) was read as DT40 TDP1 CPT -29%, IL-1B inflam inh -30, HT1080-NT tox -3%, TDP1 cell noCPT -25% and HT1080 IDH1KD tx 2%.
For C=CCNc1cccc(Br)c1 the results were DT40 TDP1 CPT -22%, IL-1B inflam inh 22, HT1080-NT tox 6%, TDP1 cell noCPT -19% and HT1080 IDH1KD tx 3%.
N#CCNC(=O)c1nn2c(C(F)(F)F)cc(-c3ccccc3)nc2c1Br was read as DT40 TDP1 CPT 0%, IL-1B inflam inh 13, HT1080-NT tox 7%, TDP1 cell noCPT 18% and HT1080 IDH1KD tx 12%.
Screening COCCn1c(SCc2nnc(-c3ccc(OC)c(OC)c3)o2)nnc1-c1ccncc1 returned DT40 TDP1 CPT -7%, IL-1B inflam inh 13, HT1080-NT tox 2%, TDP1 cell noCPT inconclusive and HT1080 IDH1KD tx -3%.
CN1CCN(c2ccc(CNS(=O)(=O)Cc3cccc(C(F)(F)F)c3)cc2)CC1 was read as DT40 TDP1 CPT 6.5µM*, IL-1B inflam inh 0, HT1080-NT tox 18µM*, TDP1 cell noCPT 3.7µM* and HT1080 IDH1KD tx -22%.
`CN(C(=O)c1cccc(NC(=O)Cc2ccc(NC(=O)C3CCCN(C(=O)C4CC4)C3)cc2)c1)C1CCC1` (stereo not drawn) gave DT40 TDP1 CPT 7%, IL-1B inflam inh 12, HT1080-NT tox 11%, TDP1 cell noCPT 5% and HT1080 IDH1KD tx 9%.
Screening CN(Cc1nccs1)C(=O)C1CCC(=O)N(Cc2ccccc2F)C1 (stereo not drawn) returned DT40 TDP1 CPT -21%, IL-1B inflam inh 14, HT1080-NT tox 0%, TDP1 cell noCPT 0% and HT1080 IDH1KD tx -16%.
`COc1ccc(/C=C2\SC(=S)N(CCCC(=O)N3CCN(C)CC3)C2=O)cc1` gave DT40 TDP1 CPT inconclusive, IL-1B inflam inh -91*, HT1080-NT tox 26µM*, TDP1 cell noCPT inconclusive and HT1080 IDH1KD tx 16µM*.

From PubChem BioAssay
